Experimental data reported in PubChem BioAssay AID686970 (National Center for Advancing Translational Sciences (NCATS), 2013).
Hit rate of the full screen: of about 360,000 compounds, about 6,000 (1.7%) were called active. Not shown: some 8% with an inconclusive outcome. Many of the other results were omitted from the sample, so actives are more common in it than they were. Unmarked numbers belong to inactive results. Calls come from the whole dose curve; as a rule, active = well fitted cell-killing curve with a large enough effect; inconclusive = small, poorly fitted or top-dose-only effect, or effect the other way; inactive = flat fitted curve, though single readings scatter.

assay: qHTS for induction of synthetic lethality in tumor cells producing 2HG: qHTS for the HT-1080-NT fibrosarcoma cell line; conditions: HT-1080-NT fibrosarcoma viability, CellTiter-Glo ATP luminescence, 48 h; series mostly up to 46.1 µM; activity, negative = less viability: at the top concentration;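 note: NT is the 2HG producing partner of a matched IDH1 knockdown line; nearly all actives have a fitted effect of over 55% in size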;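 for activity, negative = less viability: 0% = DMSO-treated cells and -100% = media-only wells without cells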
Procedure, shortened: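 Viability by CellTiter-Glo luminescence after 48 h compound exposure at 37C of HT-1080-NT cells (750/well, RPMI, 5% FBS). % activity scaled between DMSO wells and medium-only wells, then curve-fitted and categorized by curve class.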
Potency is the fitted concentration of half-maximal effect.

| Compound | activity, negative = less viability | Potency |
| --- | --- | --- |
| CCC(Oc1ccccc1)C(=O)OCC(=O)Nc1c(C)nn(-c2ccccc2)c1C (stereo not drawn) | 13.5% | – |
| CCCCCc1c(C)nc(N2CCN(Cc3ccc4c(c3)OCO4)CC2)[nH]c1=O | 2.77% | – |
| COc1cccc(OCc2cc(C(=O)N3CCN(C(=O)c4ccco4)CC3)no2)c1 | 6.57% | – |
| CCOC(=O)[C@]12CCCC=C1N(Cc1ccc3c(c1)OCO3)C(=O)[C@H](CC(=O)NCc1cccs1)C2 | -21% | – |
| COc1cc(NC(=O)c2[nH]cnc2C(N)=O)cc(C(=O)Nc2cccc(C(F)(F)F)c2)c1 | – | 18.4 µM (active) |
| COc1ccc(OC)c(CN2C(=O)CCC2(C)c2nnnn2Cc2ccccc2)c1 (stereo not drawn) | 6.01% | – |
| CN(C)CCNC(=O)c1ccc(Cl)c2cc3ccccc3nc12 | – | 20.6 µM (active) |
| Cc1onc(-c2c(Cl)cccc2Cl)c1C(=O)NNC(=O)c1c(-c2c(Cl)cccc2Cl)noc1C | -6.56% | – |
| C[C@H]1CN([C@@H](C)CO)C(=O)c2cc(Br)cnc2O[C@H]1CN(C)S(=O)(=O)c1cccs1 | 5.18% | – |
| CC(C)(C)Cc1c(C2CCCCC2)nc2ccc(Br)cn12 | -24.8% | – |
| CC1Cc2[nH][nH]c(=O)c2C(C2CC2)O1 (stereo not drawn) | 2.88% | – |
| O=S1(=O)CC(N2CCN(Cc3ccccc3F)CC2)CN1Cc1cn(Cc2cccc(C(F)(F)F)c2)nn1 (stereo not drawn) | -1.84% | – |
| CC(C)c1ccccc1OCC(O)CN(CC(O)COc1cccc2ccccc12)C(C)C (stereo not drawn) | – | 18.4 µM (active) |
| O=C(c1ccc(C(F)(F)F)cc1)N1CCC(=O)N([C@H](COCc2ccccc2)Cc2ccccc2)CC1 | -31.2% | – |
| CC(=O)OC[C@@H]1CN(Cc2ccccc2)C[C@H](n2cnc3c(NCc4ccco4)ncnc32)O1 | 1.85% | – |
| COc1cc([N+](=O)[O-])ccc1NC(=O)COC(=O)CCOc1ccc(C)cc1 | – | 20.6 µM (active) |
| COc1cccc(C(O)c2nc3ccccc3n2C)c1 (stereo not drawn) | -2.98% | – |
| CC(C)c1cc(CN2CCOCC2)cc(C(C)C)c1O | 2.87% | – |
| O=C(NCc1ccc(Cl)cc1)C1CCN(S(=O)(=O)c2cccs2)CC1 | 0.206% | – |
| CC(C)(C)c1ccc(/C=C/C(=O)Nc2ncccn2)cc1 | -10.7% | – |

| Compound | activity, negative = less viability | Potency |
| --- | --- | --- |
| COC(=O)C[C@@H]1C=C[C@@H](NC(=O)c2ccc3c(c2)OCO3)[C@@H](CO)O1 | 12.5% | – |
| COc1ccccc1CNc1nc(Nc2ccccc2Cl)c2sccc2n1 | -7.83% | – |
| O=C(NCCOc1ccccc1)N1[C@H]2CC[C@@H]1C=C(c1ccc(F)cc1OCc1ccccc1)C2 | -28.7% | – |
| CCOC(=O)C1CCCN(C(=O)c2ccc(C)c(F)c2)CC1 (stereo not drawn) | 12.6% | – |
| CCOc1ccc(Cn2nnc(C(=O)Nc3ccc(OC)cc3OC)c2N)cc1 | -2.78% | – |
| O=C1NC[C@@H](CCCCN2CCN(CCc3ccc(O)cc3)C(=O)C2=O)N(CC2CCCCC2)C1=O | 2.04% | – |
| C/C(=N/Nc1ccc(Cl)cc1)c1cnnc(-c2ccccc2)n1 | 12.4% | – |
| COc1cccc(/C=N/Nc2cc(C)nc(-c3ccccc3O)n2)c1O | – | 8.2 µM (active) |
| COc1ccc(NC(=O)CNC(=O)Cc2ccccc2)cc1OC | -0.905% | – |
| CC1(C)OC(=O)C2=C(C[C@@H](C3CCCC3)O[C@@H]2c2ccc(Cl)cc2)O1 | -0.447% | – |
| Cc1ccc(CN(C)C[C@@H]2OCc3cnnn3CCCC(=O)N([C@@H](C)CO)C[C@H]2C)cc1 | -0.921% | – |
| Cc1ccc(NC(=S)N(CCCN2CCCC2)Cc2cccn2Cc2ccc(Cl)cc2)cc1 | – | 23.1 µM (active) |
| COc1ccc(C(=O)C2CCCN(Cc3ccc4nonc4c3)C2)c(C)c1 (stereo not drawn) | -10.5% | – |
| Cc1cccc(-n2ncc(Cl)c(Cl)c2=O)c1 | – | 5.8 µM (active) |
| N#CCSc1nc(-c2ccccc2)nc2ccc(F)cc12 | -0.769% | – |
| COc1cccc(OCC(=O)NCCS(=O)(=O)N2CCN(c3ccccc3)CC2)c1 | 8.66% | – |
| COc1ccc(CNC(=O)c2nnn(CC(=O)Nc3cc(C)cc(C)c3)c2N)cc1 | 1.9% | – |
| O=S1(=O)CC(N2CCN(CCO)CC2)CN1Cc1cn(Cc2ccc(Cl)cc2)nn1 (stereo not drawn) | 18.6% | – |
| CC(=O)c1nn(-c2ccccc2)c(=Nc2ccccc2)cc1C | 12.8% | – |
| O=C(CC[C@H]1O[C@@H](n2ccc(=O)[nH]c2=O)[C@H](O)[C@@H]1O)N[C@H](Cc1ccccc1)C(=O)NCc1ccco1 | 16.7% | – |

| Compound | activity, negative = less viability | Potency |
| --- | --- | --- |
| C#CCOCCOCCOCCNc1nc(N2CCN(C(=O)Cn3cc(CCO)nn3)CC2)nc(N2CCN(C(=O)Cn3cc(CCCN=C(N)N)nn3)CC2)n1 | 4.19% | – |
| OC(CNCC1CCCO1)Cn1c2ccc(Br)cc2c2cc(Br)ccc21 (stereo not drawn) | – | 20.6 µM (active) |
| CC1(C(=O)NCc2ccccc2)CN(S(C)(=O)=O)CC(=O)N1CC(F)(F)F (stereo not drawn) | 20.3% | – |
| COCCNc1nc(Nc2ccccc2Cl)c2sc(-c3ccccc3)cc2n1 | 22.7% | – |
| CCC1NC(=O)c2cccnc2-n2c1nc1ccc(C)cc1c2=O (stereo not drawn) | 16.5% | – |
| Cc1nc2ccccn2c(=O)c1NC(=O)c1ccc(Br)o1 | -0.505% | – |
| C[C@@H]1CN([C@@H](C)CO)S(=O)(=O)c2ccc(C#Cc3cccc(F)c3)cc2O[C@H]1CN(C)S(=O)(=O)c1cn(C)cn1 | -24.4% | – |
| COc1ccc(Sc2ccc(NC(=O)c3cccc(Cl)c3)cc2C#N)cc1 | -13.9% | – |
| Cc1nnsc1S(=O)(=O)Cc1ccccc1Cl | 6.73% | – |
| Cc1cc(NC(=O)/C=C/C(=O)N(c2ccccc2C)C(C(=O)NC2CCCC2)c2ccc(F)cc2)no1 (stereo not drawn) | – | 11.2 µM (active) |
| NC(c1ccccc1)c1csc(NC(=O)Nc2cccc(C(F)(F)F)c2)n1 (stereo not drawn) | – | 18.4 µM (active) |
| CC(=O)c1ccc(Nc2nc(C(N)c3ccccc3Cl)cs2)cc1 (stereo not drawn) | -21.8% | – |
| O=C(CNC(=O)N1CC(=O)Nc2ccccc21)Nc1ccc(Br)cc1F | 2.75% | – |
| CCCc1c(C)nc2scc(-c3ccc(Cl)cc3)n2c1=O | -1.68% | – |
| CC(C)Oc1cc(F)ccc1-c1cc(C(=O)Nc2ccc(F)cc2)[nH]n1 | 4.59% | – |
| Cc1ccc(S(=O)(=O)N2CC[C@H]3[C@@H](C2)C(=O)C[C@@H](c2ccccc2)N3S(=O)(=O)c2ccc(C)cc2)cc1 | 1.59% | – |
| CC(C)C[C@H]1CN([C@@H](Cc2ccccc2)CN2CCC[C@@H]2CN2C(=O)C(=O)NC[C@@H]2Cc2ccc(O)cc2)C(=O)C(=O)N1CCc1ccccc1 | 7.9% | – |
| CCn1c(COc2c(C)cccc2C)nnc1SCc1nc2ccccc2c(=O)[nH]1 | 0.882% | – |
